# From PubChem
# Shown are actives, neighbours in structure and some others; about 0.81% of the full set was active somewhere.
# Keap1 Nrf2 FP = Keap1-Nrf2 (human) interaction inhibition; Q14145; Keap1 Kelch-Nrf2 peptide fluorescence polarization, 1536-well; inhibition, % at 9.4 µM; hit rate 0.15% among 340,000; AID 504523; in the data active means inhibition above about 12%;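 further: human Keap1 Kelch domain with fluorescein labeled Nrf2 9mer peptide probe; 0% = neutral control wells and 100% = peptide positive control; higher means more block of Keap1 binding to Nrf2 peptide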
# Target sequence (Q14145 whole entry, looked up, the tested form may be a part): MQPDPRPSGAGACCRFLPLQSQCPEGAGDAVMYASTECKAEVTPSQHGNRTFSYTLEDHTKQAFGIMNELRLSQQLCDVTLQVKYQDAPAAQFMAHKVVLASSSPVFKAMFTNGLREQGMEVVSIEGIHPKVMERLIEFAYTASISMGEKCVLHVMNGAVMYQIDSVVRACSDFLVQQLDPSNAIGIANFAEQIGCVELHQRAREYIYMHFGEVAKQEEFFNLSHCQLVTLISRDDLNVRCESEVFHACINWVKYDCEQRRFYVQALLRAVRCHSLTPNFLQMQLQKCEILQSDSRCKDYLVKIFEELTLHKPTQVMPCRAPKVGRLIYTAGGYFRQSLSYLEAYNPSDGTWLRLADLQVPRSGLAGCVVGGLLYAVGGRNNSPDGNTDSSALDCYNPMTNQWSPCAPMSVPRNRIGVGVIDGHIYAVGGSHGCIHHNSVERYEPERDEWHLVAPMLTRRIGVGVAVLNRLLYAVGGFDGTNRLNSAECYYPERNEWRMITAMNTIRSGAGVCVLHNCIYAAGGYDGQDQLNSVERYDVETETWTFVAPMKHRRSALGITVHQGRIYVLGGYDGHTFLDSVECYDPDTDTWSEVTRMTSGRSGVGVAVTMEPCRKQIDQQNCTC
# cardiac RTF act = increases calcium sensitivity of human cardiac regulated thin filaments | P19429+P45379 | IANBD-labeled TnC RTF fluorescence at EC20 calcium; 0% EC20 calcium, 100% full calcium | activation, % at 7.2 µM | hit rate 0.24% among 340,000 | AID 493008;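 active means activation above the mean over all tested compounds plus 3 SD, cut at about 30% in these data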;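 further: rise in fluorescence read as greater calcium sensitivity of cardiac thin filaments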
# IDE cell inh = inhibits human insulin-degrading enzyme in HEK cells; P14735; FAbetaB cleavage, fluorescence polarization; inhibition, % at 5.59 µM; hit rate 0.41% among 320,000;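 active means percent inhibition above the average of all tested compounds plus 3 SD, set per screening campaign, cut at about 16% in these data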;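 further: IDE supplied by intact live HEK cells; FP after avidin binding of uncleaved biotin substrate so inhibition keeps polarization high; 0% = DMSO wells and 100% = 60 µM reference IDE inhibitor Ii1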
# IDE cell activ = IDE (human) activation, cell-based. HEK cells, FAbeta-B cleavage, fluorescence polarization; 0% vehicle, 100% cell-free pure enzyme wells. hit rate 0.073% among 340,000. activation, % at 5.96 µM. AID 493087. P14735;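 active means activation above the mean of all tested compounds plus 3 SD, set per screening campaign, cut at about 17% in these data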
# RTF Ca sens inh = cardiac RTF calcium desensitization; P19429+P45379; IANBD-labeled cardiac RTF, Ca2+ fluorescence; hit rate 0.12% among 340,000; inhibition, % at 7.15 µM;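 active means inhibition above the mean inhibition of all tested compounds plus 3 SD, cut at about 17% in these data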;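 further: assay run at fixed EC70 calcium of 1.6 mM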
# LANA DNA inh = KSHV C-LANA DNA binding inhibition; MBP-C-LANA/FAM-LBS DNA binding, fluorescence polarization; inhibition, % at 9 µM; hit rate 0.078% among 340,000; AID 504423;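 active means highest replicate inhibition at or above 60% at 9 µM, even if other replicates fall short; inactive means all replicates below 60% inhibition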;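 further: 0% = neutral control wells and 100% = 4 µM acridine orange control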
# IDE inh confirm = cellular human IDE inhibition, confirmation; inhibition, % at 5.59 µM; shares compounds with IDE cell inh; AID 435028; hit rate 51% among 1,200; HEK cells, FAbetaB cleavage, fluorescence polarization;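 active means mean inhibition across triplicate wells above the cutoff set by the earlier primary insulin-degrading enzyme screen, cut at about 16% in these data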;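 further: 0% = DMSO wells and 100% = 60 µM reference IDE inhibitor Ii1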
# HEK293 tox = kills HEK cells in IDE inhibitor counter-screen. hit rate 28% among 1,200. inhibition, % at 5.59 µM. HEK293 cytotoxicity, ATP luminescence. shares compounds with IDE cell inh; in the data active means inhibition above about 22%;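 further: 0% = vehicle wells and 100% = reference cytotoxic drug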
# IDE FP artifact = fluorescent artifact in IDE inhibitor FP assay | shares compounds with IDE cell inh | FP counterscreen for fluorescent artifacts, IDE probe project | IC50, µM | 30 tested, under 10 active | AID 588718; call rule not given here
# An asterisk follows results filed as active; · = no result shown.
SMILES,Keap1 Nrf2 FP,cardiac RTF act,IDE cell inh,IDE cell activ,RTF Ca sens inh,LANA DNA inh,IDE inh confirm,HEK293 tox,others
CCc1ccc(O)c(N=Cc2cccc(C)c2O)c1,-6,4,5,6,-6,-4,·,·,
CCOC(=O)c1sc(Nc2ccccc2)nc1C,4,2,7,4,-7,1,·,·,
N#C/C(=C/c1ccc(N2CCCCC2)o1)c1cccc(F)c1,-3,14,0,-18,-9,0,·,·,
O=C(CC1Sc2ccccc2NC1=O)Nc1cccc(-c2nnc3n2CCCCC3)c1 (stereo not drawn),2,0,17*,-14,8,-1,9,6,
CN(C)CCCN1C(=O)c2cccc3c(Br)ccc(c23)C1=O,-1,15,-2,-5,-18,2,·,·,
C=CCn1c(O)c(N=NC(=S)Nc2cccc(OC)c2)c2ccccc21,-5,-11,19*,-6,2,-3,7,82*,
CCOC(=O)c1ccc(/C=C2/C=C(c3ccccc3)N(c3ccc(Cl)c(C(=O)O)c3)C2=O)cc1,-74,11,17*,-7,-14,-4,44*,84*,
COC(=O)c1c(NC(=O)COC(=O)CC(NC(C)=O)c2ccccc2)sc(C)c1C (stereo not drawn),-1,1,-2,4,-16,-2,·,·,
COc1ccccc1C(=O)Nc1ccc(C(=O)Nc2ccccc2C(=O)O)cc1,0,-4,4,-1,1,-1,·,·,
C=CCn1c(O)c(N=NC(=S)Nc2ccc(OC)cc2)c2ccccc21,2,-17,17*,4,7,1,-1,57*,
CN(c1ccccc1C(=O)Nc1ccccc1-c1ccccc1)S(C)(=O)=O,3,1,·,9,-16,-1,·,·,
O=C(CSc1nnc(-c2cccnc2)n1-c1ccccc1)N1CCN(c2ccc(F)cc2)CC1,-3,4,21*,-34,0,-1,10,21,
CS(=O)(=O)Oc1ccc2c(c1)O/C(=C\C=C\c1ccccc1)C2=O,-1,-2,33*,-11,-12,0,18*,16,
COc1ccc(C2=CC3=C(Br)C(=O)C(C)(O)C(=O)C3=CO2)cc1 (stereo not drawn),-9,-11,3,-1,3,6,·,·,
Nc1nc(SCc2ccccc2)cc(SCc2ccccc2)n1,-3,-2,·,2,-1,-2,·,·,
COc1ccc(-n2nc(C(=O)NCC(=O)N3CCC(C)CC3)c3ccccc3c2=O)c(OC)c1,-5,-2,-2,-3,-6,0,·,·,
COC(=O)C1=C(C)N(C)C(=S)N(C)C1c1cccc(Br)c1 (stereo not drawn),3,5,4,1,-23,-2,·,·,
C=CCN1C(=O)/C(=C2/Sc3ccc(OC)cc3N2C)SC1=Nc1ccccc1,0,0,7,0,-8,1,·,·,
COc1ccc([N+](=O)[O-])cc1NC(=S)NC(NC(=O)C(c1ccccc1)c1ccccc1)C(Cl)(Cl)Cl (stereo not drawn),-3,6,0,1,3,1,·,·,
Cc1cccc(Nc2cnn(C34CC5CC(CC(CC(=O)O)(C5)C3)C4)c(=O)c2Cl)c1,-9,-3,21*,-13,5,1,12,6,
N#C/C(=C\c1ccc(N2CCOCC2)o1)C(=O)NCC1CCCO1 (stereo not drawn),-126,53*,17*,-26,-78,-34,22*,12,
O=C(c1ccccc1)N1CCCc2ccccc21,0,0,-2,6,-1,1,·,·,
CN(C)c1ccc(/C=C(\C#N)C(=O)NCc2ccco2)cc1,·,·,22*,·,·,·,14,18,
CC(=O)N(C(C)=O)N1C(=O)c2cccc3c(N4CCOCC4)ccc(c23)C1=O,-3,25,17*,-1,-45,15,6,19,
COc1cccc(-c2nnc(SCc3nc4ccccc4[nH]3)n2Cc2ccco2)c1,·,·,·,·,·,·,·,·,IDE FP artifact=>55
O=C(NCCCN1CCOCC1)C(=O)NCCc1ccccc1,-6,0,2,7,-7,1,·,·,
Cc1cccc(C=Nc2ccc3c4c(cccc24)CC3)c1O,-10,-3,33*,-1,2,-2,9,3,
COc1cc(NC(=O)c2cc(C)no2)cc(OC)c1OC,1,-4,5,5,-1,-2,·,·,
